Laboratory results taken from PubChem BioAssay (NCI).
Compounds without any hit were thinned out: in the full panel of roughly 83,000, 20% have a hit.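 Values shown are percent growth following 48 h exposure of cells in 96-well plates to a single concentration of compound; below 10 was considered active.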 Values without a mark were called inactive. Calls of active or inactive are those of the source.

system: UO-31 renal; assay: NCI-60 one-dose screen, 48 h (100 = growth as untreated, 0 = no growth, -100 = all killed); conditions: 10 µM unless noted

| SMILES | growth |
| --- | --- |
| COc1ccc(/C=C/C=C\C(=O)c2ccc(-n3ccnc3)cc2)cc1 | 73.9% |
| Cc1ccccc1-n1nnc(C(=O)Nc2nc3ccc(F)cc3s2)c1C | 58% |
| O=C(N/N=C/c1ccc([N+](=O)[O-])cc1)c1ccc(Br)o1 | -17.5% (active) |
| Cc1nc(-c2ccccc2)sc1CC#N | 106% |
| O=S(=O)(/N=c1/n(-c2ccccc2)nc2n1CCN2C1=NCCN1)c1ccc(-c2ccccc2)cc1 | 84.4% |
| Nc1ccc2c(c1)Cc1cc(NC(=O)C(F)(F)F)ccc1-2 | 75.7% |
| O=C(Nc1ccc(C(=O)/C=C/c2ccc(N3CCOCC3)cc2)cc1)Nc1ccc([N+](=O)[O-])cc1 | 83.5% |
| C=CCc1nc2ccccc2s1 | 63.6% |
| O=C(Nc1cc(F)cc2cccnc12)c1cnc(N2CCNCC2)cn1 | 29% |
| C[n+]1c2ccccc2nc2c(N)cc(N)cc21 | 78.3% |
| CCOC(=O)CCC[P+](c1ccccc1)(c1ccccc1)c1ccccc1 | 87.5% |
| COc1ccc2nc3ccccc3c(NCCNCCO)c2c1 | -7.42% (active) |
| c1nc(N2CCOCC2)c2[nH]ccc2n1 | 87.6% |
| Oc1c(CNCCNCc2cc(Cl)cc(Cc3ccccc3)c2O)cc(Cl)cc1Cc1ccccc1 | -20% (active) |
| COc1cc(Cl)cc(-c2nn(C(=O)NS(=O)(=O)c3ccccc3)cc2-c2ccncc2)c1 | 70.6% |
| COc1cccc(-c2[nH]c(=S)ncc2C(=O)c2ccccc2)c1 | 75.9% |
